HepG2 viability: qHTS for Inhibitors of TGF-b: Cytotox Counterscreen. HepG2 CAGA-GFP viability, ATP luminescence, 18 h. Potency, µM (titrated, usually from 46.1 µM), without a hit: at the top dose activity change, negative = cytotoxicity, most hits filed as cytotoxic. hit rate 0.76% among 410,000
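CellTiter-Glo luminescence gave cytotoxicity after 18 hours at 37 degrees C. The cells were HepG2 CAGA-GFP in 1% FBS DMEM, stimulated with 500 pg/mL TGF-beta after compound addition. %Activity was normalised to no-cell wells (complete cell-killing) and DMSO (no toxicity), and curves were fitted and classified.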
TDP1 cell noCPT: qHTS for Inhibitors of human tyrosyl-DNA phosphodiesterase 1 (TDP1): qHTS in cells in absence of CPT; DT40 Tdp1-/- hTDP1 cells, no CPT, ATP luminescence, 48 h; AID 686978, 2013; Potency, µM (series often up to 46.2 µM), inactives show at the highest dose activity change, negative = growth inhibition, most hits filed as inhibitors; hit rate 15% among 420,000; also: % is scaled to controls: 0 for no effect and ±100 for the full control effect; nearly all actives have a fitted effect of over 55% in size
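A cellular qHTS used chicken DT40 cells lacking endogenous Tdp1 but carrying stably transfected human TDP1. Compounds were applied without camptothecin, and cell growth kinetics were judged by ATP-dependent luminescence after ≥48 hr.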
TGFb inhibitor: qHTS for Inhibitors of TGF-b. Potency, µM (titrated, usually from 46.1 µM), for inactives: top-dose activity, negative = inhibition, usual class: inhibitors. HepG2 CAGA-GFP TGF-b/SMAD3 reporter, GFP fluorescence, 18 h; TGF-beta stimulated, 500 pg/mL final. hit rate 1.2% among 410,000. AID 588855, 2011; also: % is scaled to controls: 0 for no effect and ±100 for the full control effect; nearly all actives have a fitted effect of over 65% in size
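GFP signal (ex488/em500-530) from TGF-beta-stimulated HEPG2 CAGA-GFP cells, 500 pg/mL final, 18 h at 37 degrees C in DMEM plus 1% FBS, normalized to unstimulated and DMSO-stimulated controls.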
TDP1 cell CPT: qHTS for Inhibitors of human tyrosyl-DNA phosphodiesterase 1 (TDP1): qHTS in cells in presence of CPT; chicken DT40 Tdp1-/-;hTDP1 cells + 20 nM CPT, ATP luminescence, 48 h; Potency, µM (highest dose often 46.2 µM), inactives show at the highest dose activity change, negative = growth inhibition, hits mostly inhibitors; hit rate 12% among 420,000; also: % is scaled to controls: 0 for no effect and ±100 for the full control effect; nearly all actives have a fitted effect of over 55% in size
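Chicken DT40 Tdp1-/- cells complemented with human TDP1, 400 cells/well, exposed to compounds plus 20 nM camptothecin for at least 48 h at 37 C; viability read as ATP content by CellTiter-Glo luminescence.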
S2 tox: Viability Counterscreen for Primary qHTS for Inhibitors of ATXN expression | S2 cells (HEK-293 line with an ATXN2-luciferase reporter) viability, CellTiter-Fluor protease fluorescence, 24 h | Potency, µM (series often up to 56.7 µM), actives largely listed as cytotoxic | hit rate 0.49% among 400,000; also: nearly all actives have a fitted effect of over 40% in size
ATXN2 expr inh: Primary qHTS for Inhibitors of ATXN expression | HEK-293 ATXN2-luciferase reporter, luminescence, 24 h | Potency, µM (highest dose often 57 µM), for inactives: at the top dose activity change, negative = inhibition, hits mostly inhibitors | hit rate 0.72% among 360,000; also: % is scaled to controls: 0 for no effect and ±100 for the full control effect; nearly all actives have a fitted effect of over 55% in size
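ATXN2-luciferase reporter cells (luciferase flanked by upstream and downstream ATXN2 gene portions) were treated 24 h at 37 °C with compounds at up to 57 uM. SteadyGlo luminescence gave expression; GF-AFC fluorescence gave viability.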
Numbers without * were called inactive; i = inactive; u = inconclusive; x = not tested or not shown; [ ] = remark or other dose. This is a sample that favours compounds with a hit; in the whole collection about 17% have one here. Calls follow the shape of the dose curve; as a rule, active = well fitted curve in the direction sought with a large enough effect; inconclusive = small, poorly fitted or top-dose-only effect, or another doubt; inactive = no such curve, though single readings can be large; an effect the other way counts as inactive or inconclusive. Potency is read from the fitted curve at half-maximal effect.

SMILES | HepG2 viability | TDP1 cell noCPT | TGFb inhibitor | TDP1 cell CPT | S2 tox | ATXN2 expr inh
COc1cc(NC(=O)Cn2c(=O)ccc3cc(S(=O)(=O)N4CCCC4)ccc32)cc(OC)c1 | -27.7% | 14.6µM* | -6.6% | u | i | -24.0%
O=C(NN=C1CCCCCC1)NC1CCCCC1 | -21.3% | -11.0% | -5.7% | 14.4% | i | -11.1%
O=C(O)c1cc(=O)[nH]c2ccccc12 | -2.3% | -14.0% | 27.0% | 0.7% | i | 2.1%
Cc1nn2c(C)c(C(=O)NCc3ccc(OC(C)C)cc3)cnc2c1-c1ccc(F)cc1 | -16.8% | -0.4% | -0.1% | -2.0% | x | x
N#Cc1cc(Cl)c(NCC2CCCO2)cc1C#N (stereo not given) | 2.8% | -21.6% | 7.0% | -14.3% | i | 3.5%
C[C@H]1CN([C@@H](C)CO)C(=O)CCCn2nncc2CO[C@@H]1CN(C)Cc1ccc2c(c1)OCO2 | -23.5% | u | 3.3% | -4.1% | i | -3.7%
COc1ccc(N2C(=O)C(Cl)=C(N3CCOCC3)C2=O)cc1 | -7.8% | 29.1µM* | -0.6% | -18.6% | i | -9.0%
O=C(NCCc1ccccc1)C1CCCN1C(=O)Nc1ccc(F)cc1 (stereo not given) | 0.7% | 14.6µM* | u | u | i | -2.4%
COC(=O)Cn1c2c(c3cc(C)ccc31)CCCC2NC(C)c1ccccc1 (stereo not given) | 7.9% | -0.2% | 1.4% | 0.7% | i | -7.6%
Cc1ccc2c(c1)C(c1ccccc1)N(C(=O)c1cccc([N+](=O)[O-])c1)CC(=O)N2 (stereo not given) | -3.4% | u | 6.2% | u | i | -20.7%
Cn1nc(C(=O)Oc2cc(=O)n(C)c3ccccc23)c2ccccc2c1=O | -3.6% | u | -2.5% | -6.8% | 0.224µM* | x
CC(=O)c1c(C)[nH]c(C(=O)OC(C)C(=O)Nc2ccc(C)c(S(=O)(=O)N3CCOCC3)c2)c1C (stereo not given) | -9.5% | 29.1µM* | -12.5% | 23.1µM* | i | -12.0%
C[C@H]1CN=C(Nc2ccccc2)N1CCCC1CCCC1 | -1.4% | 16.4µM* | 19.3% | 18.4µM* | u | -15.4%
O=C(CN1CCC(n2nnc3cc(C(F)(F)F)ccc32)CC1)Nc1ccc2c(c1)CCC2 | -2.4% | 20.6µM* | -3.0% | u | i | -22.4%
COc1ccc(/C=N/NC(=O)CCn2cnc(-c3ccccc3)c2-c2ccccc2)cc1 | -35.1% | 0.651µM* | 11.2µM* | 1.64µM* | i | -17.6%
Cc1ccc(/C=N\NC(=O)COc2ccc(C)cc2[N+](=O)[O-])cc1 | -13.1% | u | -0.1% | u | i | -0.2%
COc1ccc(-c2nn(Cc3ccccc3)cc2C(=O)N2CCN(c3ccccn3)CC2)cc1OC | -30.6% | -19.7% | -7.5% | -2.7% | i | 27.9%
COc1cccc(C(=O)/C=C/Nc2ccc(S(=O)(=O)Nc3cccc(C(C)=O)c3)cc2)c1 | 0.1% | 16.4µM* | -29.7% | 18.4µM* | u | u
O=C(NCCCN1CCOCC1)c1ccc(Sc2ccc(Br)cc2)c([N+](=O)[O-])c1 | -6.7% | 10.3µM* | -10.6% | 6.51µM* | i | -4.0%
O=C(c1cccc2ccccc12)C1CCCN(C(=O)CCCn2cncn2)C1 (stereo not given) | -44.5% | 16.4µM* | 6.0% | -22.1% | i | 15.1%
CCC(=O)N(c1ccc(C(=O)O)cc1)c1nc(-c2ccc(OC)cc2)c(C)s1 | -0.5% | 2.0% | 12.3% | u | i | -26.4%
CN1C(=O)C2(OCC(C)([N+](=O)[O-])CO2)c2ccccc21 (stereo not given) | -7.7% | -10.6% | 22.0% | -2.5% | i | 0.4%
CCc1cccc(NC(=O)CN2Cc3ccccc3C2=O)c1 | 0.7% | u | -5.7% | 3.3% | x | x
CCOc1cc(C(N)=O)cc(OCC)c1OCC | 1.3% | -11.6% | 5.0% | -4.1% | i | 9.9%
CCCn1c(SCc2nc(-c3ccccc3C)no2)nnc1-c1ccc(Cl)cc1 | -25.2% | 16.4µM* | u | 13µM* | x | u
SMILES | HepG2 viability | TDP1 cell noCPT | TGFb inhibitor | TDP1 cell CPT | S2 tox | ATXN2 expr inh
NC(=O)c1cccc(-c2ccnc3c2CC(C(=O)NCc2ccccc2)O3)c1 (stereo not given) | -15.4% | 1.3µM* | 2.7% | 0.581µM* | i | -2.9%
COc1cccc(NC(=O)CN(C)C(=O)c2cc(-c3ccc(C)o3)nc3ccccc23)c1 | -13.9% | 20.6µM* | 5.3% | u | i | x
Cc1cccc(-c2cc(C(=O)N3CCCc4ccccc43)c3ccccc3n2)c1 | -6.3% | u | -14.1% | 23.1µM* | i | -2.0%
CN(/N=C/c1ccc(O)cc1O)c1nc(-c2ccccc2)cc(-c2ccccc2)n1 | -113.6% | 11.6µM* | -108.3% | 20.6µM* | x | u
CCC(C)Cn1c(C)nc2ccccc21 (stereo not given) | -7.1% | 10.3µM* | -12.2% | u | u | -9.5%
CCOc1cccc(CN2CCCC(C(=O)c3cccc(C(F)(F)F)c3)C2)c1O (stereo not given) | -1.4% | -6.3% | 6.9% | -1.0% | x | -4.4%
CCOC(=O)N1CCN(C(=O)CSCC(=O)Nc2nc(-c3ccc(OC)cc3)cs2)CC1 | -26.6% | 20.6µM* | 4.5% | u | i | 6.8%
COc1cc(OC)c(NC(=O)CC(C)S(=O)(=O)c2ccc3c(c2)NC(=O)CO3)cc1Cl (stereo not given) | 7.0% | -7.1% | -5.2% | 12.6% | i | -0.2%
Cc1nc2sc3c(NCc4ccco4)ncnc3c2c2c1COC(C)(C)C2 | -20.4% | 23.1µM* | -7.1% | u | i | -4.6%
C=CCOc1c(Cl)cc(Cl)cc1S(=O)(=O)NCCO | -0.8% | -2.0% | -3.6% | 11.1% | i | 2.7%
CC(=O)Nc1ccc(NC(=O)c2cc3c(=O)n(Cc4cccnc4)ccc3nc2C)cc1 | 17.8µM* | -20.5% | -2.2% | -5.4% | i | 12.6%
CCOC(=O)C1=CC[C@@H](c2ccccc2)N(S(=O)(=O)c2ccc(C)cc2)[C@H]1C#N | -64.8% | u | u | u | u | -15.8%
O=C1CCN(CCc2ccccc2)CCN1C(CSc1ccc(Br)cc1)c1ccccc1 (stereo not given) | 1.4% | x | -13.2% | x | x | x
CN(C)C(=O)c1ccc(S(=O)(=O)c2ccc(NC(=O)[C@@](C)(O)C(F)(F)F)c(Cl)c2)cc1 | x | x | x | x | x | -18.3%
O=C(CSCc1ccc(Cl)cc1)Nc1ccc(Br)cc1C(=O)O | -6.2% | 24.1% | 0.0% | 8.5% | i | 0.4%
COc1ccc(-c2nc(-c3ccccc3)c(-c3ccccc3)[nH]2)cc1Br | -26.5% | 13µM* | u | 18.4µM* | i | -2.6%
